The full list was thinned out, with hits kept by preference.
miR-122 inh – miR-122 suppressors via Renilla sensor increase, primary screen, cell-based, Huh7 psiCHECK-miR122, Renilla luciferase, single point; 48 h; activation, % at 12.5 µM; 340,000 tested, 0.14% active; AID 623901, 2012;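 active = mean activation of 30% or more, with every replicate also reaching 30%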;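 note: higher luciferase signal means stronger suppression of miR-122 activity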
Numbers stand for hits; – = inactive.

SMILES	miR-122 inh
C[C@@H]1CN([C@@H](C)CO)C(=O)c2cc(C#Cc3ccccn3)cnc2O[C@H]1CN(C)C(=O)CCN1CCCCC1	–
CCCNC(=O)NC[C@H]1[C@@H](c2ccc(C3=CCCC3)cc2)[C@@H](CO)N1C(C)=O	–
COc1cccc(C#Cc2ccc3c(c2)O[C@@H](CN(C)C(=O)CN2CCOCC2)[C@H](C)CN([C@@H](C)CO)S3(=O)=O)c1	–
COCC#Cc1ccc2c(c1)O[C@@H](CN(C)C(=O)C1CCOCC1)[C@H](C)CN([C@H](C)CO)S2(=O)=O	–
CCOC(=O)CSc1nnnn1-c1cccc2ccccc12	38
CC(=O)N1[C@H](CNC(=O)C2CC2)[C@@H](c2ccc(-c3ccccc3)cc2)[C@@H]1CO	–
c1ccc(-c2nnc3n2CCCC3)cc1	33
Cc1ccccc1-c1cnc2c(c1)C(=O)N([C@H](C)CO)C[C@@H](C)[C@@H](CN(C)C(=O)c1ccccc1)O2	–
C[C@H](CO)N1C[C@H](C)[C@H](CN(C)Cc2ccccn2)Oc2ncc(C#Cc3ccc(F)cc3)cc2C1=O	–
O=C1CC(Sc2nnnn2-c2ccccc2)C(=O)N1c1cccc(Cl)c1 (stereo not drawn)	52
COc1cccc(C#Cc2ccc3c(c2)O[C@H](CN(C)C(C)=O)[C@@H](C)CN([C@@H](C)CO)S3(=O)=O)c1	–
CCCC#Cc1ccc2c(c1)O[C@H](CN(C)C(=O)CC)[C@H](C)CN([C@@H](C)CO)S2(=O)=O	–
C[C@H]1CN([C@@H](C)CO)S(=O)(=O)c2ccc(C#CCN(C)C)cc2O[C@@H]1CN(C)C(=O)CN(C)C	–
C[C@H]1CN([C@@H](C)CO)S(=O)(=O)c2ccc(C#Cc3cccnc3)cc2O[C@@H]1CN(C)C(=O)C1CC1	–
C[C@@H]1CN([C@@H](C)CO)C(=O)c2cc(C#Cc3ccccc3F)cnc2O[C@@H]1CN(C)C(=O)C1CCOCC1	–
C[C@H](CO)N1C[C@H](C)[C@@H](CN(C)Cc2ccccc2)Oc2cc(-c3cncnc3)ccc2S1(=O)=O	–
CO[C@H]1CN(C)C(=O)c2cc(NC(=O)NC(C)C)ccc2OC[C@@H](C)N(C(=O)NC(C)C)C[C@@H]1C	–
C[C@H](CO)N1C[C@H](C)[C@@H](CN(C)Cc2ccc(C(F)(F)F)cc2)Oc2c(NC(=O)c3cnccn3)cccc2C1=O	–
CCCNC(=O)N(C)C[C@@H]1Oc2cc(Br)ccc2S(=O)(=O)N([C@@H](C)CO)C[C@@H]1C	–
C[C@@H]1CN([C@@H](C)CO)S(=O)(=O)c2ccc(C#Cc3ccncc3)cc2O[C@@H]1CN(C)C(=O)C1CCOCC1	33
COC(=O)c1cc(=O)n2c(-c3ccc(OC)cc3)csc2n1	38
C[C@@H]1CN([C@H](C)CO)C(=O)c2cc(-c3ccc(F)cc3)cnc2O[C@@H]1CN(C)C(=O)c1ccccn1	–
CCCNC(=O)N(C)C[C@H]1Oc2ncc(C#C[C@H](C)O)cc2C(=O)N([C@H](C)CO)C[C@H]1C	–
C[C@H]1CN([C@@H](C)CO)S(=O)(=O)c2ccc(Br)cc2O[C@H]1CN(C)C(=O)CC1CC1	–
CCCCCCCCCCCCCCCC[n+]1ccccc1	49
SMILES	miR-122 inh
Oc1c(Cl)cc(Cl)cc1/C=N/Nc1ncc(Br)cn1	62
COc1ccc(-c2ccc3c(c2)O[C@@H](CN(C)C(=O)c2ccccc2F)[C@H](C)CN([C@H](C)CO)S3(=O)=O)cc1	–
C[C@H]1CN([C@@H](C)CO)S(=O)(=O)c2ccc(-c3ccncc3)cc2O[C@@H]1CN(C)C(=O)C1CC1	–
COCC(=O)Nc1ccc2c(c1)C(=O)N(C)[C@@H]1CC[C@H](CC(=O)N3CCc4ccccc4C3)O[C@H]1CO2	37
CCC(=O)Nc1ccc2c(c1)OC[C@@H](C)N(C(=O)CN1CCOCC1)C[C@H](C)[C@H](OC)CN(C)C2=O	–
C[C@H](CO)N1C[C@H](C)[C@H](CN(C)S(C)(=O)=O)Oc2ncc(Br)cc2C1=O	–
C[C@@H]1CN([C@H](C)CO)C(=O)c2cc(-c3cccnc3)cnc2O[C@@H]1CN(C)C(=O)C1CC1	–
COCC#Cc1ccc2c(c1)O[C@H](CN(C)Cc1cncnc1)[C@@H](C)CN([C@H](C)CO)S2(=O)=O	–
C[C@@H]1CN([C@@H](C)CO)C(=O)c2cc(C#CCc3ccccc3)cnc2O[C@H]1CN(C)C(=O)C1CCCCC1	–
O=C(Nc1ccccc1F)N1[C@H](CO)[C@@H]2c3ccccc3NC[C@@H]21	42
Cc1ccsc1/C=N/NC(=O)CSCc1ccc(Cl)cc1	36
C[C@H]1CN([C@@H](C)CO)C(=O)c2cc(C#Cc3ccccc3F)cnc2O[C@H]1CN(C)C(=O)Cc1ccncc1	–
C[C@H]1CN([C@@H](C)CO)C(=O)c2cccc(NC(=O)c3ccncc3)c2O[C@@H]1CN(C)CC1CCCCC1	–
CCCNC(=O)Nc1ccc2c(c1)OC[C@H](C)N(C)C[C@@H](C)[C@H](OC)CN(C)C2=O	–
CO[C@H]1CN(C)C(=O)c2ccc(NC(=O)Nc3ccccc3)cc2OC[C@@H](C)N(C(C)=O)C[C@@H]1C	–
C[C@H](CO)N1C[C@H](C)[C@H](CN(C)C(=O)c2cccnc2)Oc2ncc(-c3ccccc3)cc2C1=O	–
C[C@H](CO)N1C[C@H](C)[C@H](CN(C)C(=O)C2CC2)Oc2cc(C#CC3CC3)ccc2S1(=O)=O	–
C[C@H]1CN([C@@H](C)CO)S(=O)(=O)c2ccc(C#Cc3cccnc3)cc2O[C@H]1CN(C)CC1CCOCC1	–
C[C@@H]1CN([C@@H](C)CO)C(=O)c2cc(C#Cc3cccc(F)c3)cnc2O[C@@H]1CN(C)C(=O)C1CC1	–
CN1C(=O)c2cc(NC(=O)c3ccc(C(F)(F)F)cc3)ccc2OC[C@@H]2O[C@@H](CC(=O)NC3Cc4ccccc4C3)CC[C@@H]21	55
C[C@@H]1CN([C@H](C)CO)C(=O)c2cc(NC(=O)Cc3cn(C)c4ccccc34)ccc2O[C@@H]1CN(C)S(=O)(=O)c1ccc(Cl)cc1	–
CCC(=O)N(C)C[C@@H]1Oc2cc(C#Cc3cccnc3)ccc2S(=O)(=O)N([C@@H](C)CO)C[C@@H]1C	–
CCCNC(=O)N(C)C[C@@H]1Oc2ncc(C#C[C@@H](C)O)cc2C(=O)N([C@H](C)CO)C[C@@H]1C	–
CN1C(=O)c2cc(NC(=O)c3cccc(F)c3)ccc2OC[C@H]2O[C@H](CC(=O)NC3CCC3)CC[C@H]21	70.0
CO[C@H]1CN(C)C(=O)c2cc(NC(=O)c3ccc(F)cc3)ccc2OC[C@@H](C)N(C)C[C@@H]1C	–
COCC(=O)N(C)C[C@H]1Oc2cc(C#CC3CC3)ccc2S(=O)(=O)N([C@@H](C)CO)C[C@H]1C	–
COc1ccc(NS(=O)(=O)c2cc(C)ccc2C)cc1	–
CCC(=O)N(C)C[C@H]1Oc2cc(-c3cccc(C#N)c3)ccc2S(=O)(=O)N([C@H](C)CO)C[C@@H]1C	–
NCC12CC3CC(C1)CC(c1ccc(Br)cc1)(C3)C2	34
